# Assay outcomes from PubChem.
# PKA-R1A act = activators of PKA-R1A complex; P00514+P68181; PKA-R1A dissociation, Cy5-IP20 fluorescence polarization; scaled: DMSO 0%, 113 µM cGMP 100%; activation, % at 11.4 µM; 340,000 compounds, 0.083% hits; AID 504707;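 active = percent activation above the mean of all tested compounds plus 3 SD, cut at about 19% in these data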;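 note: higher means more PKAc released from R1A so a rise in polarization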
# MsrA inhibitor = inhibits bovine methionine sulfoxide reductase A; purified bovine MsrA, absorbance read-out; inhibition, % at 15.5 µM; 360,000 compounds, 0.75% hits; in the data active = inhibition above about 4.5%;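 note: 0% = vehicle wells with enzyme and 100% = reference inhibitor wells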
# MsrA act = bovine methionine sulfoxide reductase A activation | purified bovine MsrA, absorbance read-out | activation, % at 10.6 µM | 360,000 compounds, 0.3% hits | AID 602163; in the data active = activation above about 7.5%;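 note: 0% = vehicle and 100% = reference activator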
# PKA-R2B activ = activators of human PKA-R2B complex. P22694+P31323. activation, % at 11.4 µM. 340,000 compounds, 0.079% hits. PKA-R2B holoenzyme dissociation, Cy5-IP20 fluorescence polarization; R2B truncated from residue 108, S112A mutant; 0% DMSO only, 100% 113 µM cGMP;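 active = activation above a cutoff set at the mean over all compounds plus 3 SD, cut at about 18% in these data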;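 note: higher means more holoenzyme dissociation and a rise in polarization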
# Target sequence (P31323 whole entry, looked up, other chains not shown, the tested form may be a part): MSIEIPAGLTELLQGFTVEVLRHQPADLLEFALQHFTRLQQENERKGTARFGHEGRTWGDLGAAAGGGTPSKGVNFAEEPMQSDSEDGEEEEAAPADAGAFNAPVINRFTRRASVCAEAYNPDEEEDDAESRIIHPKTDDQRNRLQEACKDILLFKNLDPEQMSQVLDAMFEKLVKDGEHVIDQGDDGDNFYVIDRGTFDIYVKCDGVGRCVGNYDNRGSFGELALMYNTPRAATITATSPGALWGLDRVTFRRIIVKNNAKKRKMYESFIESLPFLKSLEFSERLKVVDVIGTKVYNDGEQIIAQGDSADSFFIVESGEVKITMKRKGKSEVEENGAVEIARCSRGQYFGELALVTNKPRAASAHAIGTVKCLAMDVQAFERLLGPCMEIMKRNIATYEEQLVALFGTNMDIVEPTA
# MsrA act confirm = confirmation of bovine methionine sulfoxide reductase A activators. shares compounds with MsrA act. purified bovine MsrA, absorbance read-out. activation, % at 10.6 µM. 1,000 compounds, 12% hits; in the data active = activation above about 4%;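 note: enzyme coupled to thioredoxin and thioredoxin reductase with NADPH; 0% = vehicle wells and 100% = reference activator wells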
# * = called active by the depositor; nt = no result given. Shown are actives, neighbours in structure and some others; about 1.1% of the full set was active somewhere.
SMILES,PKA-R1A act,MsrA inhibitor,MsrA act,PKA-R2B activ,MsrA act confirm
C#CCNC(=O)C[C@H]1C[C@@]2(C(=O)OC)C(=C[C@H](C(C)(C)C)O[C@@H]2C)N(CCc2ccc(OC)c(OC)c2)C1=O,nt,0.6,nt,nt,nt
C[C@H](O)[C@@H]1C(=O)N2CCc3c([nH]c4ccccc34)[C@@H]2C[C@@H]1N(C)Cc1ccc(Cl)cc1,-5.9,0.3,7.8*,-8.1,-1.2
S=C(NCc1ccccc1)N1CCc2ccccc2C1,1.7,-0.1,9.5*,5.1,-1.5
Cc1ccc(-c2ccnc(=S)[nH]2)cc1,-0.3,-0.4,9.4*,-6.4,6.2*
CCC(C)(C)n1nnnc1C(c1ccc(C)cc1)N1CCN(Cc2ccc3c(c2)OCO3)CC1 (stereo unspecified),-6.5,0.0,8.7*,-6.4,-1.4
CN(C)Cc1c(C(C)(C)O)[nH]c2cc(F)ccc12,nt,-0.6,nt,nt,nt
COc1ccc(-c2cn3cc([N+](=O)[O-])ccc3n2)cc1OC,-7.6,3.2,10.3*,-1.8,-2.4
NC1=C(c2ccc([N+](=O)[O-])cc2)C(=O)CO1,-9.2,4.0,-6.7,-17.4,nt
N#Cc1cn(CC(=O)N2CCCc3ccccc32)c2ccccc12,-4.0,0.6,8.1*,4.3,0.6
O=C(N1CCOCC1)N1CCN(C(=O)N(c2ccccc2)c2ccccc2)CC1,-7.7,2.4,7.9*,5.2,-1.6
C=CCn1c(SCCN2CCCC2)nc2c([nH]c3ccccc32)c1=O,-2.6,1.1,8.4*,-5.0,-1.2
COC(=O)CCS(=O)(=O)c1cc(Cl)ccc1Cl,2.4,0.9,8.3*,2.3,-0.1
CCCOc1ccccc1/C=N/Nc1ccnc(=O)[nH]1,-5.8,3.7,-5.3,-6.2,nt
CCOc1cc(N2CCOCC2)c(OCC)cc1NC(=O)Cn1nc(C)c([N+](=O)[O-])c1C,-1.4,0.6,-3.2,1.4,nt
CCN(c1ccc(OC)cc1)S(=O)(=O)c1cc(-c2cc(C)no2)ccc1C(C)C,-4.8,0.7,0.2,-1.2,nt
CCOC(=O)C(C)Oc1cccc2c(=O)n(CC(=O)Nc3cccc(OC)c3)ccc12 (stereo unspecified),-1.6,1.0,8.4*,-0.5,-2.9
COC(=O)c1ccc(NC(=O)[C@H](C)NC(N)=O)cc1,8.2,0.5,22.6*,-3.4,-1.2
O=C1NC(c2ccccc2)c2c(-c3ccccc3)n[nH]c21 (stereo unspecified),nt,1.1,nt,nt,nt
CS(=O)(=O)c1cc([N+](=O)[O-])c(Sc2nc3ccccc3[nH]2)c([N+](=O)[O-])c1,-0.7,-1.1,8.0*,-1.4,10.4*
O=C(NC(=S)NNC(=O)[C@H]1C[C@@H]1c1ccccc1)c1ccc(F)cc1,-3.3,0.0,-6.3,1.0,nt
COC(=O)C[C@H]1CC[C@@H](NC(=O)Nc2ccc(C(F)(F)F)cc2)[C@@H](CO)O1,nt,1.2,nt,nt,nt
Cc1[nH]c2ccccc2c1CC(=O)Nc1ccc(N(C)c2cccnc2)c(-c2cccc(Cl)c2)c1,nt,0.2,nt,nt,nt
CC(C)[C@H](NC(=O)c1ccccc1)C(=O)OCc1nc2scc(-c3ccccc3)c2c(=O)[nH]1,-6.5,-0.3,12.9*,-11.2,6.3*
Cc1cccc(NC2=C/C(=N/S(=O)(=O)c3cccs3)c3ccccc3C2=O)c1,-2.0,-0.7,0.1,0.8,nt
CC(C)c1ccc(C(=O)CSc2ncn[nH]2)cc1,5.4,-0.6,14.2*,4.4,-2.0
SMILES,PKA-R1A act,MsrA inhibitor,MsrA act,PKA-R2B activ,MsrA act confirm
CCN1CCN(C(=O)C2=CC(c3ccc(C)cc3)=NS(=O)(=O)N2C)CC1,-2.5,3.1,-2.4,-0.7,nt
COc1ccc(C(C)=O)cc1CN1C(=O)C(C)N(c2ccc(C)cc2)C1=O (stereo unspecified),-16.4,1.2,9.0*,0.8,-2.5
Cc1cccc(OCCC(=O)OC(C)C(=O)Nc2ccc(Cl)cn2)c1 (stereo unspecified),6.0,-0.4,15.5*,-11.1,-1.9
CCN(CC(=O)NCc1ccc(Cl)cc1)C(=O)c1ccc(C#N)cc1,-4.4,-0.7,15.6*,4.9,-1.4
CCOC(=O)c1ccc(N=Nc2c(C)[nH]n(-c3ccccc3)c2=O)cc1,-3.6,-1.8,-7.0,2.0,nt
OCCNCCSc1ccc(Cl)cc1,6.3,-0.9,9.3*,-3.0,0.3
CN1/C(=C\C(=S)Nc2ccccc2)C(C)(C)c2ccccc21,-8.8,0.4,9.0*,-9.7,-4.3
O=C(N[C@H](Cc1ccccc1)C(=O)N1CCN(Cc2ccccn2)CC1)[C@H]1O[C@@H](n2ccc(=O)[nH]c2=O)[C@H](O)[C@@H]1O,nt,-0.6,nt,nt,nt
COc1ccccc1CNC(=O)C(=O)NCC1CCCO1 (stereo unspecified),-13.0,0.1,-4.6,-1.1,nt
O=[N+]([O-])c1ccc(C=Nc2cccc3ccccc23)s1,-6.3,nt,8.1*,-1.2,6.5*
CC(=O)N(C)C[C@@H]1Oc2ncc(C#Cc3ccc(F)cc3)cc2C(=O)N([C@@H](C)CO)C[C@H]1C,3.0,1.2,-3.6,-4.7,nt
Cc1cccc(NC(=S)N(CCN(C)C)Cc2cc3cccc(C)c3[nH]c2=O)c1,-1.6,0.8,20.1*,1.9,-0.6
CCOC(=O)C1=CN(Cc2cccc(F)c2)S(=O)(=O)N(CC)C1CCc1ccccc1 (stereo unspecified),-1.2,-0.4,8.6*,-12.6,0.5
CCCCc1c(-c2ccccc2OC)ncn1Cc1ccc(F)c(F)c1,nt,-0.2,nt,nt,nt
O=c1c2cc([N+](=O)[O-])ccc2sn1-c1ccccc1,-13.6,3.4,9.8*,-4.2,7.5*
CCCCc1c(-c2ccccc2OC)ncn1Cc1ccc(Br)cc1,nt,1.2,nt,nt,nt
O=C(OCC(=O)c1ccc[nH]1)c1ccc([N+](=O)[O-])cc1,-2.2,0.5,-3.3,-5.2,nt
COCCNC(=S)N(C)[C@H]1C[C@H]2c3[nH]c4ccccc4c3CCN2C(=O)[C@H]1[C@H](C)O,nt,1.2,nt,nt,nt
C=CCn1c(N)c(C(=O)NCc2cccnc2)sc1=S,-4.1,3.8,8.8*,5.0,0.0
COc1ccc2c(c1)CCC(=O)[C@H](O)C[C@H](c1ccccc1)OC2=O,nt,0.3,-0.9,nt,nt
Fc1ccccc1-c1ccc(/C=N/Nc2nc3ccccc3[nH]2)o1,-1.1,2.5,-1.6,-13.2,nt
CC(Oc1ccccc1Cl)C(=O)N1CCOCC1 (stereo unspecified),3.4,-0.4,10.6*,3.4,-1.9
CC(=O)Nc1ccc(NC(=O)CC(C)n2ccnc2)cc1 (stereo unspecified),-11.3,0.0,8.5*,-2.7,-0.2
O=C1/C(=C/c2ccc(O)cc2)SC(=S)N1CC1CCCO1 (stereo unspecified),2.3,2.4,10.5*,-8.3,-0.8
FC(F)(F)c1ccc(N/N=C/c2cccnc2)nc1,2.4,3.0,-4.5,-6.1,nt
Cc1ccc2nc(NC(=O)c3ccc(Br)o3)sc2c1,-6.1,-0.3,-6.6,-1.9,nt
C[C@@H]1COc2cccc(NCCO)c2S(=O)(=O)N1,nt,0.4,nt,nt,nt
Cn1c(=O)c2c(nc(NCCCO)n2Cc2cccc(C(F)(F)F)c2)n(C)c1=O,-8.1,1.0,8.3*,0.2,0.3
